{"source": "ChEMBL document CHEMBL4513216", "about": "“Probing the Open Global Health Chemical Diversity Library for Multistage-Active Starting Points for Next-Generation Antimalarials” (ACS Infect Dis, 2020)", "note": "The campaign covered roughly 69,000 compounds. About 8,600 (12%) showed an effect of 50% or more. The sample holds strong results, similar compounds and a random draw of the others, so the mix is not that of the screen.", "data": [{"tested_on": "Plasmodium berghei", "test": "Screen against P. berghei liver stage (PbLuc), transformed with Luciferase, at 10uM", "assay_type": "functional, HepG2", "conditions": "tested at 10 uM", "units": {"INHIBITION": "%"}, "values": [{"smiles": "CCc1c(C)[nH]c(C(C)(N)CC)nc1=O", "note": "(centres undefined)", "INHIBITION": 29.7}, {"smiles": "Cc1cnn(CC2CCCCN2C(=O)c2ccc3[nH]c(=O)[nH]c3c2)c1", "note": "(centres undefined)", "INHIBITION": 39.2}, {"smiles": "CC1(NC(=O)Cc2cccs2)CCS(=O)(=O)C1", "note": "(centres undefined)", "INHIBITION": 43.1}, {"smiles": "Cc1nn(CCO)c(C)c1-c1cc(C(C)(C)C)nc(N)c1C#N", "INHIBITION": -0.71}, {"smiles": "NS(=O)(=O)CCN(CCc1cccc(F)c1)C1CCCC1", "INHIBITION": 36.3}, {"smiles": "COc1ccccc1CN(Cc1cccs1)S(=O)(=O)N(C)C(C)C", "INHIBITION": 67.5}, {"smiles": "O=C(NCC(c1ccccc1)N1CCOCC1)Nc1cn[nH]c1", "note": "(centres undefined)", "INHIBITION": -113}, {"smiles": "N[C@@H]1c2ccccc2C2(CCN(c3ccc(C(F)(F)F)cn3)CC2)[C@H]1O", "INHIBITION": 78.3}, {"smiles": "O=C(NCC1(Sc2ccccc2)CC1)c1cc[nH]n1", "INHIBITION": 5.15}, {"smiles": "COc1cccc(CNC(Cc2cccs2)c2nc(C)c(C)s2)c1OC", "note": "(centres undefined)", "INHIBITION": 42.4}, {"smiles": "Cc1cnn(CC2CCCN2C(=O)c2ccc(F)cc2Cl)c1", "note": "(centres undefined)", "INHIBITION": -81.1}, {"smiles": "Cc1ccc(OCC(C)NS(=O)(=O)Cc2ccon2)cc1", "note": "(centres undefined)", "INHIBITION": 48.5}, {"smiles": "Cc1noc(C)c1CC(=O)N1CCC(c2ccn3nccc3n2)CC1", "INHIBITION": -27.8}, {"smiles": "Cc1nnc(N2CCCC3(CN(c4ccccn4)CCO3)C2)o1", "note": "(centres undefined)", "INHIBITION": -34}, {"smiles": "CC(=O)N1CCN(CCNS(=O)(=O)c2cc(F)ccc2C)CC1", "INHIBITION": 17.1}, {"smiles": "O=C(N1CCCC1)N1C[C@@H]2CN(Cc3ccoc3)CCO[C@@H]2C1", "INHIBITION": 80}, {"smiles": "CC(C)N(C)S(=O)(=O)N(C)Cc1ccc2c(c1)OCO2", "INHIBITION": 54.3}, {"smiles": "Cc1nccc(N2CCCC2CCNS(C)(=O)=O)n1", "note": "(centres undefined)", "INHIBITION": 10.9}, {"smiles": "CC1=Nc2c(c(O)nn2C(C)C)C(c2cnn(C)c2)S1", "note": "(centres undefined)", "INHIBITION": 21.7}, {"smiles": "O=S(=O)(C1CC1)N1CC[C@H](OCC2CC2)[C@@H]1Cc1cccnc1", "INHIBITION": -4.02}, {"smiles": "CNc1cc(CNC(=O)c2cccnc2)nc(-c2ccncc2)n1", "INHIBITION": 27.8}, {"smiles": "Cc1cc(NCc2cc3n(n2)CCCN(C(=O)C2CCC2)C3)nc(N)n1", "INHIBITION": 80.2}, {"smiles": "CC(C)c1nnc(NC(=O)c2cccc(OCC(F)(F)F)n2)[nH]1", "INHIBITION": -38.6}, {"smiles": "Cc1occc1C(=O)N1CCCC1c1ccc(C(=O)N2CCOCC2)s1", "note": "(centres undefined)", "INHIBITION": -60.2}, {"smiles": "Cc1noc(C2CCCN(Cn3cc(Br)cn3)C2)n1", "note": "(centres undefined)", "INHIBITION": -12.2}, {"smiles": "COCCn1cnc2ccc(NC(=O)C(C)C)cc2c1=O", "INHIBITION": 39.2}, {"smiles": "CN(CCCc1cnn(C)c1)Cc1cc2n(n1)CCNC2", "INHIBITION": 52.6}, {"smiles": "Cc1ccccc1[C@@H]1CN(Cc2c(C)noc2C)C[C@H]1C(=O)O", "INHIBITION": 2.25}, {"smiles": "N#CC1CCCN(c2ncnc3c2CCN(Cc2ccccc2)CC3)C1", "note": "(centres undefined)", "INHIBITION": 67.8}, {"smiles": "COc1c(C)cnc(CN(C)C2CCN(C3CCOCC3)CC2)c1C", "INHIBITION": 7.24}, {"smiles": "Cc1ccc(CN2CCC3(C2)C(=O)N(CC(N)=O)c2ccccc23)s1", "note": "(centres undefined)", "INHIBITION": 32.5}, {"smiles": "Cc1cc(CNC(C)Cn2cncn2)ccc1Br", "note": "(centres undefined)", "INHIBITION": 41.4}, {"smiles": "Cc1cnc(N2CCc3c(CN(C)Cc4ccco4)cncc3C2)nc1", "INHIBITION": 66.8}, {"smiles": "CC(=O)N1CCCN(C(=O)c2ccc(Sc3ccccn3)cc2)CC1", "INHIBITION": -0.217}, {"smiles": "CCS(=O)(=O)NC(CCSC)C(=O)Nc1cccc(C)c1C", "note": "(centres undefined)", "INHIBITION": 26.9}, {"smiles": "CC1(c2ccccc2)CCCN(Cc2cncn2C2CC2)C1", "note": "(centres undefined)", "INHIBITION": 50.7}, {"smiles": "CS(=O)(=O)NCCN(CCCO)C1CCc2ccccc21", "note": "(centres undefined)", "INHIBITION": 51.7}, {"smiles": "CC(C)c1cc(CN(C)C(=O)CN2CCC(C(N)=O)CC2)no1", "INHIBITION": 12.7}, {"smiles": "CC(C)[C@@H]1CN(C(=O)NCCc2ccccc2)C[C@H]1NS(=O)(=O)N(C)C", "INHIBITION": 41.3}, {"smiles": "Cc1ccccc1N1CCN(C(=O)c2cnn(C(C)C)c2)C(C)C1", "note": "(centres undefined)", "INHIBITION": 12.1}, {"smiles": "O=C(c1ccc2c(c1)OCO2)N1CCC(Nc2cccnn2)CC1", "INHIBITION": 31.9}, {"smiles": "CN(C)CC(=O)N1CCC2(CC(=O)N(c3cccc(C#N)c3)C2)C1", "note": "(centres undefined)", "INHIBITION": 53.5}, {"smiles": "O=C(c1cnc(O)cn1)N1CCC(CN2CCOCC2)CC1", "INHIBITION": -30.3}, {"smiles": "Cn1nccc1C(=O)N1CCC2(CC1)COC(COc1ccccn1)C2", "note": "(centres undefined)", "INHIBITION": 8.64}, {"smiles": "CC(C)CCNC(=O)C1CCN(c2ccc3nnc(C(C)C)n3n2)CC1", "INHIBITION": 21}, {"smiles": "CCn1nc2c(cc1=O)CN(CCCN1CCCC1=O)CC2", "INHIBITION": 16.8}, {"smiles": "CCOC[C@@H]1CCC[C@]12CN(S(=O)(=O)c1cn(C)cn1)CCO2", "INHIBITION": 35.5}, {"smiles": "CC(C)c1nnc(C2CCN(CC(=O)Nc3cccnc3)CC2)o1", "INHIBITION": -39.2}, {"smiles": "CO[C@H]1CN(Cc2nc3ccccc3n2C)C[C@@]12CCCO2", "INHIBITION": 25.64}, {"smiles": "CCc1ccc(CN2CCC3(CC2)CC(N2CCN(C)CC2)CO3)cc1", "note": "(centres undefined)", "INHIBITION": 45.5}, {"smiles": "Cn1ccnc1-c1nc(N2CCCCC2)ncc1-c1ccccc1F", "INHIBITION": 54.8}, {"smiles": "COc1c(CNCCc2c[nH]c3ccccc23)c(C)nn1C", "INHIBITION": 30.1}, {"smiles": "CN1C[C@@H](COCC2CC2)[C@H]2CCN(Cc3ccco3)CC[C@H]2C1=O", "INHIBITION": 46.7}, {"smiles": "CS(=O)(=O)c1ccc2c(c1)N(C(=O)c1cccc(F)c1)CCC2", "INHIBITION": 9.63}]}]}
